Assay results: PubChem BioAssay AID720541 (National Center for Advancing Translational Sciences (NCATS), 2013)
The campaign covered roughly 1,300 compounds. About 420 (32%) were called active. Inconclusive results (about 32%) are left out. The call rests on the fitted dose curve; in most records, active means well fitted inhibition curve with a large enough effect; inconclusive means small, poorly fitted or top-dose-only effect; inactive means no such curve, though single readings can be large or run the other way. The list shows a part of the results.

molecular target: C-terminal-binding protein 1 (Homo sapiens) (UniProt Q13363); assay: qHTS for Inhibitors of the Phosphatase Activity of Eya2: Carboxyl-terminal binding protein (CtBP) Counterscreen for Cherry-picked Compounds; conditions: purified protein-protein binding, AlphaScreen, 3 h; series mostly up to 46.1 µM; activity change, negative = inhibition: at the top concentration; further: nearly all actives have a fitted effect of over 65% in size
Text: The Eya protein family is an essential co-activator of the Six1 transcription factor. Six1 is a developmental gene that is abnormally re-expressed in a large percentage of breast cancers. This over-expression plays a causal role in the initiation and metastatic development of breast cancers. The Eya family of protein is also found to contain a unique HAD phosphatase domain with protein tyrosine phosphatase activity which can potentially play a role in Six1-mediated breast tumorigenesis. Recently, Eya2 is found to dephosphorylate the histone variant H2AX and direct cells towards DNA repair instead of apoptosis in the event of DNA damage.
A 1536 well format, fluorescence based qHTS assay was developed and used to target the phosphatase activity of Eya2 (AID 488837). In addition, a CtBP counterscreen was developed using the AlphaScreen technology to evaluate compound selectivity to target […]. The data herein reports the activity of the cherry-picked compounds against the CtBP AlphaScreen. Compounds that are active or have > 100 fold selectivity vs. the Eya2 activity were excluded for further characterization. Inactivity is the desired outcome for the CtBP counterscreen.
NIH Chemical Genomics Center [NCGC]
NIH Molecular Libraries Probe Centers Network [MLPCN]
Assay Submitter (PI): Rui Zhao, University of Colorado Denver
Four microliters of reagent (25 nM GST-E1A, 25 nM CtBP-6x HIS) was dispensed in a 1536 well Greiner plates. Twenty-three nanoliter of test compounds (final concentration of 2.5 nM - 46 uM) and positive control E1A peptide inhibitor (final concentration of 0.14 nM - 4.6 uM) were added to the plates using the Kalypsys pintool equipped with a 1536 pin head. The plates was then incubated at room temperature for 2 hours followed by addition of 1 uL Alpha bead donor / acceptor mix (20 ug/mL final concentration). The assay plates were incubated for additional 1 hour at room temperature and protected from light. The AlphaScreen signal was obtained using the PerkinElmer EnVision plate reader using the 680 nm excitation and 520 - 620 nm emission filters. The data was normalized to the E1A peptide inhibitor for maximum inhibition and DMSO treated wells as negative control.
On the % scale 0 is the no-effect control and ±100 the full control effect; potency means the concentration at half of the fitted maximal effect.

Compound	activity change, negative = inhibition	Potency
Cc1ccc(C(=O)N/C(=C\c2ccco2)C(=O)NCCCn2ccnc2)cc1		3.79 µM (active)
CCN1C(=O)/C(=C2/C=Cc3ccccc3N2CC)SC1=S		4.26 µM (active)
CC(C)Cn1c(SC(C)C(=O)Nc2ccc(N3CCOCC3)cc2)nc2ccccc21 (stereo unspecified)	-22.3% (inactive)	
Cc1ccc(NC(=S)N2CCc3[nH]c4ccccc4c3C2)cc1	1.7% (inactive)	
Clc1ccc(-n2nnnc2-c2cnc3ccccc3c2-c2ccccc2)cc1	-9.82% (inactive)	
O=C(CSc1ccc2nnc(-c3ccccn3)n2n1)Nc1ccccc1		10.7 µM (active)
O=C1CCCC2=C1C(c1ccco1)Nc1ccc3ccccc3c12 (stereo unspecified)	-13.1% (inactive)	
O=S(=O)(c1ccc(Cl)s1)N1CCc2ccccc2C1	65.2% (inactive)	
Cc1c(CCC(=O)NCCCCCC(=O)O)c(=O)oc2cc3occ(-c4ccccc4)c3cc12		8.49 µM (active)
COc1cc([C@H]2Oc3cc([C@H]4Oc5cc(O)cc(O)c5C(=O)[C@@H]4O)ccc3O[C@@H]2CO)ccc1O	-14.6% (inactive)	
CC(=O)Nc1ccc(S(=O)(=O)N2C3CCCC2CC(NC(=O)C2CCCCC2)C3)cc1 (stereo unspecified)	1.48% (inactive)	
COc1ccc(NC(=O)/C(C#N)=C/c2ccc(-c3ccc(Cl)c(C(=O)O)c3)o2)cc1		19 µM (active)
O=C(CSc1ccc2nnc(-c3ccccn3)n2n1)Nc1ccccc1C(F)(F)F		10.7 µM (active)
CNc1ccc(C=C2c3ccccc3-c3ccccc32)cc1		12 µM (active)
Cc1c(CC(=O)NCCCC(=O)O)c(=O)oc2cc3occ(-c4ccccc4)c3cc12		13.5 µM (active)
O=C(CSc1ccc(-c2ccccn2)nn1)N1CCCCC1		7.57 µM (active)
CC(=O)Nc1ccc(S(=O)(=O)Nc2ccc(N3CCCCC3)cc2)cc1		8.49 µM (active)
COc1cc(OC)c(OC)cc1/C=C/c1nccc2ccccc12		7.57 µM (active)
CSCc1cc(N(C)c2ccccc2)nc(-c2ccccn2)n1		13.5 µM (active)
O=C(O)C1=NN(c2cc(Cl)c(S(=O)(=O)O)cc2Cl)C(=O)C1	-1.01% (inactive)	
COC(=O)c1ccccc1NC1=C/C(=N\S(=O)(=O)c2cccs2)c2ccccc2C1=O		1.69 µM (active)

Compound	activity change, negative = inhibition	Potency
Cc1nc(S/C(=C\c2ccc(-c3ccc(C(=O)O)c(Cl)c3)o2)C(=O)O)n[nH]1		13.5 µM (active)
CC1Cc2ccccc2N1C(=O)C1CCCN1S(=O)(=O)c1ccc(Cl)cc1 (stereo unspecified)	16% (inactive)	
O=C(NC1CCCC1)c1cc(=O)[nH]c2ccccc12	20.1% (inactive)	
O=c1c2ccccc2c(C=Nc2cccc(S(=O)(=O)NC3=NCCCCC3)c2)c(O)n1Cc1ccccc1	-6.05% (inactive)	
COc1cccc(C=NCC(C)N=Cc2cccc(OC)c2O)c1O (stereo unspecified)		16.9 µM (active)
CC(=O)c1ccc(OC(=O)/C=C/c2ccccc2)cc1		0.536 µM (active)
CN(C)c1ccc(/C=C2\C(Cl)=Cc3ccccc32)cc1		6.75 µM (active)
Cc1ccc(C(=O)Oc2ccc(C(=O)COC(=O)c3cnccn3)cc2)cc1	-16.4% (inactive)	
C1=Cc2ccccc2/C1=C\c1cc2c3c(c1)CCCN3CCC2		8.49 µM (active)
O=C(NC1CCCCC1)N1CCN(C2CCCCC2)CC1	9.26% (inactive)	
CN(C)c1ccc(-c2ccnc3c2CC(C)(C(=O)NCCC(F)(F)F)O3)cc1 (stereo unspecified)	-19.4% (inactive)	
NC(=O)C1CCN(c2oc(-c3cccs3)nc2S(=O)(=O)c2ccc(Br)cc2)CC1	-14.9% (inactive)	
O=C(CN1C(=O)/C(=C/c2ccco2)SC1=S)Nc1ccc(C(=O)O)c(O)c1		10.7 µM (active)
Cc1nn(-c2ccccc2)c2c1C(c1cccnc1)N1C=C(S(=O)(=O)N3CCCCC3)C=CC1=N2 (stereo unspecified)	-21.1% (inactive)	
Cc1cccc(C)c1Nc1c(-c2ccccn2)nc2ccccn12		7.57 µM (active)
COc1cc(N(C)C)c(OC)cc1/C=C1\C=Cc2ccccc21		5.36 µM (active)
CCCC[C@@]1(C2CCCC2)Cc2cc(OCC(=O)O)c(Cl)c(Cl)c2C1=O	-17.1% (inactive)	
O=C(Nc1nc(-c2ccccn2)cs1)c1cccc(S(=O)(=O)N2CCOCC2)c1		1.69 µM (active)
COc1ccc2c(c1)c1nnc(SC(C)C)nc1n2C		4.78 µM (active)
CN(C)S(=O)(=O)n1cnc2ccccc21	2.9% (inactive)	
O=c1cc2ncc(-n3cc([N+](=O)[O-])cn3)cn2[nH]1	-1.64% (inactive)	

Compound	activity change, negative = inhibition	Potency
O=C(Nc1cc(S(=O)(=O)N2CCOCC2)ccc1Cl)c1cc(=O)c2ccccc2o1	-23.2% (inactive)	
CCOC(=O)N1CCN(S(=O)(=O)c2ccc(C(=O)NNc3nc4ccc(Cl)cc4s3)cc2)CC1	-11.8% (inactive)	
COC(=O)c1ccc(NC(=O)CSc2nc(=O)n3cccc(C)c3n2)cc1		13.5 µM (active)
Cc1cc(C(=O)c2ccccc2)cc(C)c1O	-57.8% (inactive)	
S=c1[nH]nc(-c2ccccn2)n1/N=C/c1ccc(Br)s1		12 µM (active)
Cc1cc(OC(=O)c2ccc(Cl)cc2)cc(=O)n1C	-16.9% (inactive)	
Cc1onc(-c2ccccc2Cl)c1C(=O)N(Cc1ccc(N(C)C)cc1)C(C)C	-12.2% (inactive)	
Cc1n[nH]c(=S)n(NC(=O)CC(=O)Nn2c(=S)[nH]nc(C)c2=O)c1=O		1.2 µM (active)
Cc1cc2oc(C(=O)N3CCN(Cc4ccccc4)CC3)c(C)c2cc1C	-17.7% (inactive)	
OCCN(Cc1cccnc1)Cc1ccccn1		5.36 µM (active)
CCOC(=O)c1sc(NC(=O)CSc2nc(O)c(Cc3ccccc3)c(=O)[nH]2)nc1C		16.9 µM (active)
N#CC1=C(N)n2c(s/c(=C\c3cccs3)c2=O)=C(C#N)C1c1cccs1 (stereo unspecified)		13.5 µM (active)
Cc1nc2c(C(=O)Nc3ccc(N4CCCC(O)C4)cc3)snc2c(=O)[nH]1 (stereo unspecified)	-14.4% (inactive)	
CNc1c(Br)cc(C(O)C2=CCc3ccccc32)cc1Br (stereo unspecified)	-6.01% (inactive)	
COc1cc(OC)c(OC)cc1CCC(C)NCCC(c1ccccc1)c1ccccc1 (stereo unspecified)		13.5 µM (active)
N#C/C(=C\c1ccc(-c2ccc(C(=O)O)cc2)o1)C(=O)Nc1ccc(F)cc1		7.57 µM (active)
Cc1cccc(-n2c(O)c(C=Nc3ccccc3)c3ccccc3c2=O)n1	-17.4% (inactive)	
O=c1c(CO)cc(CO)cc(CO)c1O		9.53 µM (active)
CCOC(=O)c1ccc(NC(=O)c2nc[nH]c2C(=O)N[C@@H](Cc2ccccc2)C(=O)OC(C)(C)C)cc1	-2.08% (inactive)	
